Source: article PMC7862700, “An all-to-all approach to the identification of sequence-specific readers for epigenetic DNA modifications on cytosine”

Key:
Assay in all cases: DAPPL (digital affinity profiling via proximity ligation, sequencing); 10 mM Tris-HCl pH 7.5, 50 mM NaCl, 1 mM DTT, 4% glycerol, room temperature, 30 min; GST-TFs on glutathione beads, 16-mer random dsDNA library, 0.1% formaldehyde crosslink after washing; high values mean tight binding
Settings in all cases: protein: recombinant; tags: N-terminal GST; dsDNA, one strand shown
FLI1 = molecular target: T1, FLI1 (Homo sapiens, UniProt Q01543 1-452)
T1 sequence: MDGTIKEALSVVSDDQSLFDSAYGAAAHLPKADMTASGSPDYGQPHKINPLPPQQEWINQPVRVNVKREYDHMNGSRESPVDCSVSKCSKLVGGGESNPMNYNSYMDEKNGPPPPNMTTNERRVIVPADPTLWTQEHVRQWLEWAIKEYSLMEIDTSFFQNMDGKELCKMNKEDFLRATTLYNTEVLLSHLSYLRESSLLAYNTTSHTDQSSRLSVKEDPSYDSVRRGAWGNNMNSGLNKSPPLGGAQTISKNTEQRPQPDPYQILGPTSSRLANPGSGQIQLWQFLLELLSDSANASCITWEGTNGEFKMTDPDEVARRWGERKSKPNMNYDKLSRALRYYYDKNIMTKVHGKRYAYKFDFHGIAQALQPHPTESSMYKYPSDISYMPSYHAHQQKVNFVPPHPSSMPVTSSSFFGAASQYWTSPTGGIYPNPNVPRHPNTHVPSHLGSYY
In short: (§1)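 Binding signal is each hexamer's read frequency for a factor divided by its frequency in the tag-only sample. The factors were GST-fused human transcription factors from yeast, captured on glutathione beads, DNA-barcoded and pooled with that sample. Pools were incubated with 200 nmole of a random double-stranded 16-mer DNA library in Tris/NaCl/DTT/glycerol buffer at room temperature for 30 min, then washed, crosslinked with 0.1% formaldehyde, proximity-ligated with BsaI/T4 ligase (1 h, 37 °C), PCR-amplified and sequenced on an Illumina NextSeq500.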

ELK1 = molecular target: T2, ELK1 (Homo sapiens, UniProt P19419 1-428)
T2 sequence: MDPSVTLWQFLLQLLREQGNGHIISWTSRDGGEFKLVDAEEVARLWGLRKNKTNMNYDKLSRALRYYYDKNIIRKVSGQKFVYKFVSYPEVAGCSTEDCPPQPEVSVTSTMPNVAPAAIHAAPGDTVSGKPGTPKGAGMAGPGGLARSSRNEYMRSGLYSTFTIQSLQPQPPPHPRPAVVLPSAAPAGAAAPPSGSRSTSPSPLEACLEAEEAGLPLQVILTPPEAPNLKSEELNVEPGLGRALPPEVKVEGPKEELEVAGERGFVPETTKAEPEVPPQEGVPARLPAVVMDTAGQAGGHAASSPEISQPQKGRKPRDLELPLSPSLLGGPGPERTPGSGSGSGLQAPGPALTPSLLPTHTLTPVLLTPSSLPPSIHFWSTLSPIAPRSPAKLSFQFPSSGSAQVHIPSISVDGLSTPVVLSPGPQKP
In short: as §1

GABPA = molecular target: T3, GABPA (Homo sapiens, UniProt Q06546 1-454)
T3 sequence: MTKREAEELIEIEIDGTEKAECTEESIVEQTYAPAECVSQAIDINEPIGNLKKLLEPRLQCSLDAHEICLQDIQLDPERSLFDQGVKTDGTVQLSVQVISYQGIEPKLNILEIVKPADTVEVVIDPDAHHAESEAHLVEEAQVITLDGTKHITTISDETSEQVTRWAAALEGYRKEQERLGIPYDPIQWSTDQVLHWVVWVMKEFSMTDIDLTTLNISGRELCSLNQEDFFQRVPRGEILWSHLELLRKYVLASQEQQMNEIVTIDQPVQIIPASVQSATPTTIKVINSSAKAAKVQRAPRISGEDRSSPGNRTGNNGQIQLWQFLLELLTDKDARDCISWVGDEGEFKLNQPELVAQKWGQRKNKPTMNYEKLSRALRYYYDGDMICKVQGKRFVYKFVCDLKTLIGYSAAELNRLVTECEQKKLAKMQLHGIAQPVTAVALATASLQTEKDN
In short: as §1

ERG = molecular target: T4, ERG (Homo sapiens, UniProt P11308 1-479)
T4 sequence: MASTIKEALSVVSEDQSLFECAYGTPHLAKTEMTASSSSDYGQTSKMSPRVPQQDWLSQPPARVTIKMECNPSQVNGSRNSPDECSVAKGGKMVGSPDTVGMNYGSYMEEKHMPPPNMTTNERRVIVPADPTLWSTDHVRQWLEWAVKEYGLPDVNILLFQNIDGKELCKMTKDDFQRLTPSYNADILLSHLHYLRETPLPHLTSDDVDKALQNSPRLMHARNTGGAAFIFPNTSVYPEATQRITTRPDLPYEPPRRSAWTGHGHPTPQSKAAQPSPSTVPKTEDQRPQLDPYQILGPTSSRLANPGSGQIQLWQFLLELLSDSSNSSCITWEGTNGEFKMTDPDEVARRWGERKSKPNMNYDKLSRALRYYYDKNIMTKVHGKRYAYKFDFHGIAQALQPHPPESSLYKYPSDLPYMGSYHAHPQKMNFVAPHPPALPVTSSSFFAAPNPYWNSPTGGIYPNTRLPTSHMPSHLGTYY
In short: as §1

ELF1 = ELF1 (Homo sapiens, UniProt P32519 1-619)
Chain of ELF1 (P32519 whole entry): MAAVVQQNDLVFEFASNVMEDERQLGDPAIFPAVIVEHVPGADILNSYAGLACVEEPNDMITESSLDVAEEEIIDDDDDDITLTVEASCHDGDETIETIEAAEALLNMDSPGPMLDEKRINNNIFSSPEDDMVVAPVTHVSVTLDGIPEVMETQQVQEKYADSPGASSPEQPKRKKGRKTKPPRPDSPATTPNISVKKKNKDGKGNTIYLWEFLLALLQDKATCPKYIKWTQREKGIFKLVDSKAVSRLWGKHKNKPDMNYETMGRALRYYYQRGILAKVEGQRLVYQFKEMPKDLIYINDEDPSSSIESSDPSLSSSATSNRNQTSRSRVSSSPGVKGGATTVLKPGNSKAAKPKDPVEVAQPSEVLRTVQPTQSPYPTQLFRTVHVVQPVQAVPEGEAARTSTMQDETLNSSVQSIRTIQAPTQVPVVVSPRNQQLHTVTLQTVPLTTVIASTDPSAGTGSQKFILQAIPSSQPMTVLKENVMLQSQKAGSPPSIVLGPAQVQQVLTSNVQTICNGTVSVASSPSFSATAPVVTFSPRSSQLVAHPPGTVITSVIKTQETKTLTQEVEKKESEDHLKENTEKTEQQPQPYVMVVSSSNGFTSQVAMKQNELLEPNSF
In short: as §1

EHF = molecular target: T5, EHF (Homo sapiens, UniProt Q9NZC4 1-300)
T5 sequence: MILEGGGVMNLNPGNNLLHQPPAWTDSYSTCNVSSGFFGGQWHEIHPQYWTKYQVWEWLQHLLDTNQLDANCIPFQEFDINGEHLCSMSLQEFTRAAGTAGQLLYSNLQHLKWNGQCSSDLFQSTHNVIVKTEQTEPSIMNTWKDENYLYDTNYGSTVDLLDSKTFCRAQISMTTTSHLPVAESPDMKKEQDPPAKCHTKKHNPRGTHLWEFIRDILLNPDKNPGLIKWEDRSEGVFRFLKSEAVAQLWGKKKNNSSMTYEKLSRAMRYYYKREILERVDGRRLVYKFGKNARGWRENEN
In short: as §1

SPI1 = SPI1 (Homo sapiens, UniProt P17947 1-270)
In short: as §1

SPIB = SPIB (Homo sapiens, UniProt Q01892 1-262)
Chain of SPIB (Q01892 whole entry): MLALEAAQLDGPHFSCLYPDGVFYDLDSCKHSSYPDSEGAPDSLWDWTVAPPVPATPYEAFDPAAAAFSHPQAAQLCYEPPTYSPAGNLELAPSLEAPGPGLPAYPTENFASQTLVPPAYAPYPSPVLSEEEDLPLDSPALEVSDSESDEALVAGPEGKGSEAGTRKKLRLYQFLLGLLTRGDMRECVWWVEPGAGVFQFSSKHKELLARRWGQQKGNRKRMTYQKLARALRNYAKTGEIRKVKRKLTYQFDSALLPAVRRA
In short: as §1

FEV = molecular target: T6, FEV (Homo sapiens, UniProt Q99581 1-238)
T6 sequence: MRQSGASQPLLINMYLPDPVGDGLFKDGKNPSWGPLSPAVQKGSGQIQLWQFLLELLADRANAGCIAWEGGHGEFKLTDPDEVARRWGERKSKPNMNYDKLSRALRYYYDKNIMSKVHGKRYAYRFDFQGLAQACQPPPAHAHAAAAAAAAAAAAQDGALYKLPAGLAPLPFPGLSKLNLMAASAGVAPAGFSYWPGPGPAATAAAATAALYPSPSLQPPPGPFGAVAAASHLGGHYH
In short: as §1

ETV5 = ETV5 (Homo sapiens, UniProt P41161 1-510)
Chain of ETV5 (P41161 whole entry): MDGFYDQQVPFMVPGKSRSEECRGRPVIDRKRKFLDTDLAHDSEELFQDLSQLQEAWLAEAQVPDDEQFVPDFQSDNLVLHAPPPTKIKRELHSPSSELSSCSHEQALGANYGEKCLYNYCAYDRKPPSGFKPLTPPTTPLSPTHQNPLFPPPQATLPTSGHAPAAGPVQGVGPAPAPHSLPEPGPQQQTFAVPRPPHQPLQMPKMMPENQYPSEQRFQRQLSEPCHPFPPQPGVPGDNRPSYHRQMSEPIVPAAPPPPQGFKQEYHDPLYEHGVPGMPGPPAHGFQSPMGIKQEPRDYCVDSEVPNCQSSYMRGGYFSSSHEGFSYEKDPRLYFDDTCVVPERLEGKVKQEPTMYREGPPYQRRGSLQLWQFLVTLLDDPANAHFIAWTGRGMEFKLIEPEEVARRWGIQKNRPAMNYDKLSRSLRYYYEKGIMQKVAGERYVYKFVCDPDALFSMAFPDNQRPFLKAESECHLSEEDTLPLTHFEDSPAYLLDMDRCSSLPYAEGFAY
In short: as §1

ELF4 = ELF4 (Homo sapiens, UniProt Q99607 1-663)
Chain of ELF4 (Q99607 whole entry): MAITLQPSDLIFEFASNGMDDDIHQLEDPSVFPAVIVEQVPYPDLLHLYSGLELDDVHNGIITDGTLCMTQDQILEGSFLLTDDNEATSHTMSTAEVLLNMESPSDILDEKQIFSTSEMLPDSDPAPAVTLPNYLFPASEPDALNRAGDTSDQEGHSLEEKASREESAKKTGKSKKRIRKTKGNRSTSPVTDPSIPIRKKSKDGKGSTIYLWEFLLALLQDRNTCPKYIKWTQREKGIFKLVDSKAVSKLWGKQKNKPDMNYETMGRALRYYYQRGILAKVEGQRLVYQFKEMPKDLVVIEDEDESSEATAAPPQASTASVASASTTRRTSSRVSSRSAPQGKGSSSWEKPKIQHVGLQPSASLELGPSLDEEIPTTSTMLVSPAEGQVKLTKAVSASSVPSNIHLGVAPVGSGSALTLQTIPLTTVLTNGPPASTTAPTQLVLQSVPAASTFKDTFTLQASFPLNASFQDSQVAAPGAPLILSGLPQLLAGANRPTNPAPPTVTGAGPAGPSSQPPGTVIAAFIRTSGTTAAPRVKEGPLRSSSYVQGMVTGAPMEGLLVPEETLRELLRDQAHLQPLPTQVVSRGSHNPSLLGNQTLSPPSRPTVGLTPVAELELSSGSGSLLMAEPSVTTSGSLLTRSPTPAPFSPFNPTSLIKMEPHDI
In short: as §1

ETV2 = molecular target: T7, ETV2 (Homo sapiens, UniProt O00321 1-342)
T7 sequence: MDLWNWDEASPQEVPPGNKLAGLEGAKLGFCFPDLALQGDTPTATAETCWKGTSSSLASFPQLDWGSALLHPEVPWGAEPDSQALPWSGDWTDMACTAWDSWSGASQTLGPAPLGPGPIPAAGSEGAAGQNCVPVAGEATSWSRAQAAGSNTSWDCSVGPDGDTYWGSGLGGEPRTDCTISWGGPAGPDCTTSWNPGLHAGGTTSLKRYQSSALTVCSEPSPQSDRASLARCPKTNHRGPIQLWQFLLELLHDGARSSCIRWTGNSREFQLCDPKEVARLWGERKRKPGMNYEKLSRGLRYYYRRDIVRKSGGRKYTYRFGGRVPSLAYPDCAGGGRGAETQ
In short: as §1

ELF3 = molecular target: T8, ELF3 (Homo sapiens, UniProt P78545 1-371)
T8 sequence: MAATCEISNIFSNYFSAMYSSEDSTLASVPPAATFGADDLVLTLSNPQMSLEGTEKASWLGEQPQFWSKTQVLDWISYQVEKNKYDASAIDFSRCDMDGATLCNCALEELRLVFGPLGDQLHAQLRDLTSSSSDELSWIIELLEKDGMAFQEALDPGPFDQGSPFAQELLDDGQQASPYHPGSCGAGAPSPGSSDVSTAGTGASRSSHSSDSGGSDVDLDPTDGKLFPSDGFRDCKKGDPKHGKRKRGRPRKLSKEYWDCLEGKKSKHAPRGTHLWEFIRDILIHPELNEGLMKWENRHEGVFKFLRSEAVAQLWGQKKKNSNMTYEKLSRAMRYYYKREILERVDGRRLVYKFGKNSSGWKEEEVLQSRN
In short: as §1

ETV1 = ETV1 (Homo sapiens, UniProt P50549 1-477)
Chain of ETV1 (P50549 whole entry): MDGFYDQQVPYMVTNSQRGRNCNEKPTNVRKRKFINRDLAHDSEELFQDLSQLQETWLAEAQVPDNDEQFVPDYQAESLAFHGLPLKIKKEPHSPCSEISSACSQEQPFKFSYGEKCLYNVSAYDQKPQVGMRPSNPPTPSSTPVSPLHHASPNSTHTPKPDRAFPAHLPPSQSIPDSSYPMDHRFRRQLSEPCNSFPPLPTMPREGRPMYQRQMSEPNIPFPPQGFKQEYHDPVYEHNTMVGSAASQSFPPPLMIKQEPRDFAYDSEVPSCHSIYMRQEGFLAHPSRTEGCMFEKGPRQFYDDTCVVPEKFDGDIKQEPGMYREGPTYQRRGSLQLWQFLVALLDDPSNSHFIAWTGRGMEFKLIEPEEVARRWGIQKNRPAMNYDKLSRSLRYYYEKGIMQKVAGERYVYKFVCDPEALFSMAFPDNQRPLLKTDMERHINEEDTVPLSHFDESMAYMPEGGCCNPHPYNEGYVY
In short: as §1

ETV3L = molecular target: T9, ETV3L (Homo sapiens, UniProt Q6ZN32 1-361)
T9 sequence: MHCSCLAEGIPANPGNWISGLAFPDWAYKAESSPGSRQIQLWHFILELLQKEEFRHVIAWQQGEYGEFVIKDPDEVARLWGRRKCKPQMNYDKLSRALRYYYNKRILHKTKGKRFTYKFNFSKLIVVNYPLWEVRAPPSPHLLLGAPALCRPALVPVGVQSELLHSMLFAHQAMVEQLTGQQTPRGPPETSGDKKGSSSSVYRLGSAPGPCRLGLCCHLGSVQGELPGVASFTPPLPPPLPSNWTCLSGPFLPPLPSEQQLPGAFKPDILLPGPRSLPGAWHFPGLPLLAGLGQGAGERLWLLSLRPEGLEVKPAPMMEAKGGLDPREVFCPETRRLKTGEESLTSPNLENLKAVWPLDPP
In short: as §1

ETS2 = molecular target: T10, ETS2 (Homo sapiens, UniProt P15036 1-469)
T10 sequence: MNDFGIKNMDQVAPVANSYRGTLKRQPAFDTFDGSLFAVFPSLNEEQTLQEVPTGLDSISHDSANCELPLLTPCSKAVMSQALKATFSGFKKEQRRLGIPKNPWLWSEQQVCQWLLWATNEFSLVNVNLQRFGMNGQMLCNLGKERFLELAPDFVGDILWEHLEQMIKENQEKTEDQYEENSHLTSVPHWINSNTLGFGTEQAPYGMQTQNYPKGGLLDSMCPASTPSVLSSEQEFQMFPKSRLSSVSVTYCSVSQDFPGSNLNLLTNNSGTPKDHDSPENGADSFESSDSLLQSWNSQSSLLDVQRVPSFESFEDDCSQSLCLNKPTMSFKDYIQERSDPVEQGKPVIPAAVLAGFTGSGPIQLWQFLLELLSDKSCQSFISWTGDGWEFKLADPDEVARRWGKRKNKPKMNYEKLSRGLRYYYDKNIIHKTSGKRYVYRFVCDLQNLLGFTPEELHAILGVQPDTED
In short: as §1

ETV7 = molecular target: T11, ETV7 (Homo sapiens, UniProt Q9Y603 1-341)
T11 sequence: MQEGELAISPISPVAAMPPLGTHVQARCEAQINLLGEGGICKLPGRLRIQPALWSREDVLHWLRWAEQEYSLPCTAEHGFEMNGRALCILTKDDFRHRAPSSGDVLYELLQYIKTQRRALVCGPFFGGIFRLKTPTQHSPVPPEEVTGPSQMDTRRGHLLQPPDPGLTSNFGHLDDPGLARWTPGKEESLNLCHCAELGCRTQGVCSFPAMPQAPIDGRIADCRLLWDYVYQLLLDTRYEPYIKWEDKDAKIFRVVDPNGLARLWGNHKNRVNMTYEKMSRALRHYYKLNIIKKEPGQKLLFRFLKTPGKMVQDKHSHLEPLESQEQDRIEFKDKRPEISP
In short: as §1

ETV3 = molecular target: T12, ETV3 (Homo sapiens, UniProt P41162-2 1-143)
T12 sequence: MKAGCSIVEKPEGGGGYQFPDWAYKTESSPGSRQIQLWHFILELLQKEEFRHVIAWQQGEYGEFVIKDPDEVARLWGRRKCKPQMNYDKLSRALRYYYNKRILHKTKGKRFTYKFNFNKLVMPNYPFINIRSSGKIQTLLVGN
In short: as §1

ETV6 = ETV6 (Homo sapiens, UniProt P41212 1-452)
Chain of ETV6 (P41212 whole entry): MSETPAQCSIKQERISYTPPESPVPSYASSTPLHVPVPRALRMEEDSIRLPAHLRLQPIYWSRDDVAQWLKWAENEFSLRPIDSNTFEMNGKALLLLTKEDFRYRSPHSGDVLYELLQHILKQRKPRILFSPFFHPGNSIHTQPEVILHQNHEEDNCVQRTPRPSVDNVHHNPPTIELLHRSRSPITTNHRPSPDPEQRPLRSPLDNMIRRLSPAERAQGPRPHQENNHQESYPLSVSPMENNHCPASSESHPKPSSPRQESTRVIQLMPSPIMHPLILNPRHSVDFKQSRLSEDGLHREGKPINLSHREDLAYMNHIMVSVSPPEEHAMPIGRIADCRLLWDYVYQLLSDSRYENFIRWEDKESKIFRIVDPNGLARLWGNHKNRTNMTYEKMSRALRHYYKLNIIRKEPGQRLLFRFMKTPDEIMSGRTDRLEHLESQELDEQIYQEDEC
In short: as §1

## CGCCTG
FLI1
  binding signal: 1.11 fold enrichment (6-mer frequency, TF over GST control)
ELK1
  binding signal: 1.17 fold enrichment (6-mer frequency, TF over GST control)
GABPA
  binding signal: 1.08 fold enrichment (6-mer frequency, TF over GST control)
ERG
  binding signal: 1.15 fold enrichment (6-mer frequency, TF over GST control)
ELF1
  binding signal: 1.12 fold enrichment (6-mer frequency, TF over GST control)
EHF
  binding signal: 1.11 fold enrichment (6-mer frequency, TF over GST control)
SPI1
  binding signal: 1.1 fold enrichment (6-mer frequency, TF over GST control)
SPIB
  binding signal: 1.07 fold enrichment (6-mer frequency, TF over GST control)
FEV
  binding signal: 1.08 fold enrichment (6-mer frequency, TF over GST control)
ETV5
  binding signal: 1.18 fold enrichment (6-mer frequency, TF over GST control)
ELF4
  binding signal: 1.05 fold enrichment (6-mer frequency, TF over GST control)
ETV2
  binding signal: 1.01 fold enrichment (6-mer frequency, TF over GST control)
ELF3
  binding signal: 1.19 fold enrichment (6-mer frequency, TF over GST control)
ETV1
  binding signal: 1.09 fold enrichment (6-mer frequency, TF over GST control)
ETV3L
  binding signal: 1.1 fold enrichment (6-mer frequency, TF over GST control)
ETS2
  binding signal: 1.12 fold enrichment (6-mer frequency, TF over GST control)
ETV7
  binding signal: 1.01 fold enrichment (6-mer frequency, TF over GST control)
ETV3
  binding signal: 1.06 fold enrichment (6-mer frequency, TF over GST control)
ETV6
  binding signal: 1.14 fold enrichment (6-mer frequency, TF over GST control)
